Reference: PubChem BioAssay (Tox21)
Values joined by “and” are separate entries in the source; they are usually repeats but may differ in a detail not shown here. Identical values can stand only once. Inconclusive results are not listed. A call without a number means that no potency is given here. Active and inactive are the calls of the source. Unless noted, the call rests on the fitted dose curve; in most records, active means well fitted curve in the direction sought with a large enough effect in the repeat runs; inconclusive means weak or mixed curves; inactive means no such curve, though single readings can be large; an effect the other way counts as inactive or inconclusive.

Tests used:
[1] = qHTS assay to identify aromatase inhibitors - cell viability counter screen (AID 743084);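 further: cells stimulated with testosterone during compound exposure; nearly all actives have a fitted effect of over 55% in size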; further: potency means the concentration at half of the fitted maximal effect
[2] = target: Aryl hydrocarbon receptor (Homo sapiens) (UniProt P35869); assay: qHTS assay to identify small molecule that activate the aryl hydrocarbon receptor (AhR) signaling pathway (AID 743085); further: nearly all actives have a fitted effect of over 15% in size; further: potency means the concentration at half of the fitted maximal effect;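 on activation: HG2L7.5c1 human HepG2 liver cells with stably integrated DRE-driven firefly reporter; series mostly up to about 70 µM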
Chain of Aryl hydrocarbon receptor (Homo sapiens) (P35869 whole entry, looked up): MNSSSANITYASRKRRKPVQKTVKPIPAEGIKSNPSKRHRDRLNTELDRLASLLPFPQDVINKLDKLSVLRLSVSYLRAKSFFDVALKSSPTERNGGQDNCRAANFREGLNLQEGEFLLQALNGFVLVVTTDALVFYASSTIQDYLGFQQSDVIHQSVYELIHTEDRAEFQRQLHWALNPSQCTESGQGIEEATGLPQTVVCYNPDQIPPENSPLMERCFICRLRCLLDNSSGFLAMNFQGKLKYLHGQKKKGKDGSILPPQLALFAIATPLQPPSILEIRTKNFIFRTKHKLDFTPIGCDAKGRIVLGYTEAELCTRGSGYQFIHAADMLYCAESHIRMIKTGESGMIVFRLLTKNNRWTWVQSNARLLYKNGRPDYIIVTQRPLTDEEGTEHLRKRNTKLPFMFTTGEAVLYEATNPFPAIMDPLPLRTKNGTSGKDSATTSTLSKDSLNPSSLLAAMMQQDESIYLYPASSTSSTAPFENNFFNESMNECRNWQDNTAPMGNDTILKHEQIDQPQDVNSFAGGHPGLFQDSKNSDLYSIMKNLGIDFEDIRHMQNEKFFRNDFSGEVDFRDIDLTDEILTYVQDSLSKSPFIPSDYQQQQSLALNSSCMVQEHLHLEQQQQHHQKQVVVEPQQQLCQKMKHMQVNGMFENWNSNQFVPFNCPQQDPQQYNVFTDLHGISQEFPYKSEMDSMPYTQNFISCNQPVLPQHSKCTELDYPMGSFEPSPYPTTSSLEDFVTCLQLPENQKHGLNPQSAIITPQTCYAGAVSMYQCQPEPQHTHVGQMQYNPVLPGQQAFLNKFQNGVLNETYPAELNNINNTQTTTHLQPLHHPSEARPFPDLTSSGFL
Procedure, shortened: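 HepG2 cells (HG2L7.5c1) stably carrying a firefly luciferase reporter driven by 20 dioxin responsive elements were exposed to compound for 24 h at 37C after a 5 h settling period; luminescence rise (ONE-Glo) indicated activation.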

[3] = qHTS assay to identify small molecule that activate the aryl hydrocarbon receptor (AhR) signaling pathway - cell viability counter screen (AID 743086); further: nearly all actives have a fitted effect of over 45% in size; further: potency means the concentration at half of the fitted maximal effect
Procedure, shortened: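 HepG2-AhR-luc (HG2L7.5c1) cells, 4000/well, were preincubated 5 h at 37C, exposed to compound in qHTS format for 24 hr at 37C, then given CellTiter-Fluor for 30 min; viability was read as fluorescence in the reporter wells.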

[4] = target: Peroxisome proliferator-activated receptor gamma (Homo sapiens) (UniProt P37231); assay: qHTS assay to identify small molecule antagonists of the peroxisome proliferator-activated receptor gamma (PPARg) signaling pathway (AID 743191; calls by dose curve; further: nearly all actives have a fitted effect of over 30% in size; further: potency means the concentration at half of the fitted maximal effect)
Chain of Peroxisome proliferator-activated receptor gamma (Homo sapiens) (P37231 whole entry, looked up): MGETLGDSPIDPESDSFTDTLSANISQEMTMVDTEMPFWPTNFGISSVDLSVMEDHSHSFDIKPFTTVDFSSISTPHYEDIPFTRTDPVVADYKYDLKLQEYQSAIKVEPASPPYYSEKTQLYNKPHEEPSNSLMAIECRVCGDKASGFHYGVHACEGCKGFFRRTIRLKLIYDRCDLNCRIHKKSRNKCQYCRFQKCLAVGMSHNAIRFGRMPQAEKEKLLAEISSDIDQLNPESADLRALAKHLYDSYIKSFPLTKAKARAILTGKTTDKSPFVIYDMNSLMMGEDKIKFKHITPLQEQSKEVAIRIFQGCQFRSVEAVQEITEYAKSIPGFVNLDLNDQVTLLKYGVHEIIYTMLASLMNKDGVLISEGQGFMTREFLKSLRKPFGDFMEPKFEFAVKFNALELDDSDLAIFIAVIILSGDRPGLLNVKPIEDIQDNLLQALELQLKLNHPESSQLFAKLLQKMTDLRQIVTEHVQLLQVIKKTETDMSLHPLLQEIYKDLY
Procedure, shortened: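 GeneBLAzer PPARg UAS-bla HEK293H cells carrying a UAS-driven beta-lactamase reporter were plated at 3000 cells/well, preincubated 5 h at 37C, then given compound for 17 h at 37C; LiveBLAzer B/G FRET substrate was read after 1 h at room temperature.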

[5] = qHTS assay to identify small molecule antagonists of the peroxisome proliferator-activated receptor gamma (PPARg) signaling pathway - cell viability counter screen (AID 743194); further: nearly all actives have a fitted effect of over 55% in size; further: potency means the concentration at half of the fitted maximal effect
Procedure, shortened: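 PPARg-UAS-bla HEK293H cells were plated, rested 5 h at 37 C, then treated with compounds plus rosiglitazone (50 nM final) for 17 h at 37 C; viability was then read by CellTiter-Glo luminescence after 30 min at room temperature.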

[6] = qHTS assay for small molecule agonists of the antioxidant response element (ARE) signaling pathway (AID 743202; active means well fitted activation curve with a large enough effect in the signal ratio in the repeat runs, not every such curve was filed as active; the % refers to the signal ratio; further: potency means the concentration at half of the fitted maximal effect)
Procedure, shortened: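 Steps: seed ARE-bla HepG2 cells (2,000/well); incubate 5 h at 37 C; add compounds by pin tool; incubate 16 h at 37 C; add FRET substrate; read fluorescence after 2 h at RT.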

[7] = qHTS assay for small molecule agonists of the antioxidant response element (ARE) signaling pathway - cell viability counter screen (AID 743203; calls by dose curve; further: nearly all actives have a fitted effect of over 55% in size; further: potency means the concentration at half of the fitted maximal effect)
Procedure, shortened: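 Parallel cytotoxicity read-out for the ARE-bla screen: HepG2 reporter cells, 16 hrs with compounds, then CellTiter-Glo luminescence.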

[8] = qHTS assay for small molecule activators of the heat shock response signaling pathway - cell viability counter screen (AID 743209); further: nearly all actives have a fitted effect of over 50% in size
Procedure, shortened: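 To flag cytotoxic compounds, HSE-bla HeLa cells plated at 1500 cells/well were dosed for 5 h at 37 C, followed by the reporter FRET read and then CellTiter-Glo, with luminescence recorded 30 min after reagent addition.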

[9] = qHTS assay for small molecule activators of the heat shock response signaling pathway (AID 743210; active means well fitted activation curve with a large enough effect in the signal ratio in the repeat runs, with a control signal flat, not every such curve was filed as active; the % refers to the signal ratio;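 further: HeLa cells with beta-lactamase reporter driven by heat shock elements; series mostly up to about 63 µM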)
Procedure, shortened: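 Activation of heat shock element-controlled beta-lactamase expression is measured in HeLa cells by LiveBLAzer FRET fluorescence, with compound exposure lasting 5 h at 37 C and substrate loading 2.5 h at room temperature.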

[10] = qHTS assay to identify small molecule antagonists of the peroxisome proliferator-activated receptor delta (PPARd) signaling pathway - cell viability counter screen (AID 743213); further: nearly all actives have a fitted effect of over 50% in size
Procedure, shortened: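 PPARd-bla HEK293H cells (3000/well) got compound plus 300 nM L165041 agonist for 17 h at 37 C. Viability in the same wells came from CellTiter-Glo luminescence after 30 min at room temperature.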

[11] = target: Peroxisome proliferator-activated receptor delta (Homo sapiens) (UniProt Q03181); assay: qHTS assay to identify small molecule antagonists of the peroxisome proliferator-activated receptor delta (PPARd) signaling pathway (AID 743215; active means well fitted inhibition curve with a large enough effect in the signal ratio in the repeat runs, not every such curve was filed as active; the % refers to the signal ratio;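 further: cells stimulated with agonist L165041 at 300 nM final during compound exposure; series mostly up to about 62 µM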)
Chain of Peroxisome proliferator-activated receptor delta (Homo sapiens) (Q03181 whole entry, looked up): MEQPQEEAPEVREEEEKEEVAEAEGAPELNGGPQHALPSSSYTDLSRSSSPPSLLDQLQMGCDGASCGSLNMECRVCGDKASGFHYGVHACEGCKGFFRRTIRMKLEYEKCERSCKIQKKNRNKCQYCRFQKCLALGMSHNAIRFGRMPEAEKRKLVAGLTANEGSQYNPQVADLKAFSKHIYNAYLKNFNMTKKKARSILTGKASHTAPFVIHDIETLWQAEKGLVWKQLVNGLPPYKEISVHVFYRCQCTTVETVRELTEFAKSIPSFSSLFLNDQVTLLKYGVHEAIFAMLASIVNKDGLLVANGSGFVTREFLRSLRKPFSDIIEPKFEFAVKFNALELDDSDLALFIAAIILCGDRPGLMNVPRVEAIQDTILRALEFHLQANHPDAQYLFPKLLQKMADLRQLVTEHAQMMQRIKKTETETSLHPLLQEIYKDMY
Procedure, shortened: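 Screen format: qHTS, antagonist mode. HEK293H PPARd-bla cells received compound and 300 nM L165041 (final), 17 h, 37 C. Beta-lactamase detected via FRET substrate fluorescence, 2 h, room temperature.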

[12] = qHTS assay to identify small molecule agonists of the farnesoid-X-receptor (FXR) signaling pathway - cell viability counter screen (AID 743218); further: nearly all actives have a fitted effect of over 45% in size
Procedure, shortened: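 Same-well cytotoxicity check on FXR-UAS-bla HEK 293T cells: 5 h attachment, 16 h compound at 37 C, CellTiter-Glo luminescence read at room temperature after 30 min.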

[13] = qHTS assay to identify small molecule antagonists of the farnesoid-X-receptor (FXR) signaling pathway - cell viability counter screen (AID 743221; active means well fitted cell-killing curve with a large enough effect in the repeat runs, not every such curve was filed as active; further: nearly all actives have a fitted effect of over 50% in size; further: potency means the concentration at half of the fitted maximal effect)
Procedure, shortened: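 FXR-UAS-bla HEK 293T cells were treated with test compounds plus chenodeoxycholic acid (50 uM final) for 16 h at 37 C. Cell viability in the same wells was then read as CellTiter-Glo luminescence after 30 min at room temperature.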

[14] = qHTS assay to identify small molecule agonists of the peroxisome proliferator-activated receptor delta (PPARd) signaling pathway - cell viability counter screen (AID 743211); further: nearly all actives have a fitted effect of over 55% in size
Procedure, shortened: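 PPARd-bla HEK293H cells (UAS-beta-lactamase reporter) were treated with compounds for 17 h at 37 C. Viability was then read in the same wells by CellTiter-Glo luminescence after 30 min at room temperature.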

[15] = target: Peroxisome proliferator-activated receptor delta (Homo sapiens) (UniProt Q03181); assay: qHTS assay to identify small molecule agonists of the peroxisome proliferator-activated receptor delta (PPARd) signaling pathway (AID 743212; calls by dose curve)
Procedure, shortened: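 Cells expressing a UAS-driven beta-lactamase reporter (PPARd-bla HEK293H) were given test compounds after a 5 h settle and kept at 37 C. Reporter activity was then measured as FRET fluorescence using LiveBLAzer B/G substrate.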

[16] = target: Vitamin D3 receptor (Homo sapiens) (UniProt P11473); assay: qHTS assay to identify small molecule agonists of the vitamin D receptor (VDR) signaling pathway (AID 743222; calls by dose curve)
Chain of Vitamin D3 receptor (Homo sapiens) (P11473 whole entry, looked up): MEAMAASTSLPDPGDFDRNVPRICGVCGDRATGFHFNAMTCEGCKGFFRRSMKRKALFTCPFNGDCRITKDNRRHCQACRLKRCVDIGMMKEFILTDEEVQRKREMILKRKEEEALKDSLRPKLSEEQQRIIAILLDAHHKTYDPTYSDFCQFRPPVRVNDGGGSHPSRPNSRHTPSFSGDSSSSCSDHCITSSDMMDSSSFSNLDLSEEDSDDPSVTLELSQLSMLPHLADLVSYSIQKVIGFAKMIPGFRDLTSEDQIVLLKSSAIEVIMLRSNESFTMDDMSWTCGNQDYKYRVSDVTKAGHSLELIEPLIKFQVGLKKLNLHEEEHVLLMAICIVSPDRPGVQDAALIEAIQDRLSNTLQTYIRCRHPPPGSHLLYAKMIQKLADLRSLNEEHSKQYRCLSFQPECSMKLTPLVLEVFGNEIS
Procedure, shortened: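 Using LiveBLAzer B/G FRET detection, agonism was scored in VDR-bla cells exposed overnight (16 h, 37C) to DMSO-dissolved compounds; substrate incubation was 2 h at room temperature.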

[17] = target: Vitamin D3 receptor (Homo sapiens) (UniProt P11473); assay: qHTS assay to identify small molecule antagonists of the vitamin D receptor (VDR) signaling pathway (AID 743223; active means well fitted inhibition curve with a large enough effect in the signal ratio in the repeat runs, not every such curve was filed as active; the % refers to the signal ratio)
Procedure, shortened: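 VDR-bla cells were plated, incubated 4 h at 37C, then given compound and 1alpha,25-dihydroxyvitamin D3 (3 nM final). After 16 h at 37C, LiveBLAzer B/G FRET substrate was added for 2 h at room temperature and fluorescence read.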

[18] = target: Bile acid receptor (Homo sapiens) (UniProt Q96RI1); assay: qHTS assay to identify small molecule antagonists of the farnesoid-X-receptor (FXR) signaling pathway (AID 743217; active means well fitted inhibition curve with a large enough effect in the signal ratio in the repeat runs, not every such curve was filed as active; the % refers to the signal ratio)
Chain of Bile acid receptor (Homo sapiens) (Q96RI1 whole entry, looked up): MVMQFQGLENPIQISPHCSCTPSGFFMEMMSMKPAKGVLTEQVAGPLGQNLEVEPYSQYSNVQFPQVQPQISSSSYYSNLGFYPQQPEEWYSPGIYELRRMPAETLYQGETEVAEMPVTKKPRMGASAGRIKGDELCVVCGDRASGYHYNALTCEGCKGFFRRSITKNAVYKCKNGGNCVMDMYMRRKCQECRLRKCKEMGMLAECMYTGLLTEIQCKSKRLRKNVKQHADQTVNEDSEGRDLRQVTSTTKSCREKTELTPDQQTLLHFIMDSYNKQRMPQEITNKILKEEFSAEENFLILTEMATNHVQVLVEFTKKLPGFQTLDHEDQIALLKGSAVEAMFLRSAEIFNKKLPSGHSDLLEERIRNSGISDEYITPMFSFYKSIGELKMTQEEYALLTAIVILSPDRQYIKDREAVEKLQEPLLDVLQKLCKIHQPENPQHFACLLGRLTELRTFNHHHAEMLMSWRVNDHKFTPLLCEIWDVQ
Procedure, shortened: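 Quantitative HTS, beta-lactamase reporter format: FXR-UAS-bla HEK 293T cells co-treated 16 h at 37 °C with compounds and 50 uM final chenodeoxycholic acid, then read by B/G FRET fluorescence.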

[19] = target: Bile acid receptor (Homo sapiens) (UniProt Q96RI1); assay: qHTS assay to identify small molecule agonists of the farnesoid-X-receptor (FXR) signaling pathway (AID 743220; active means well fitted activation curve with a large enough effect in the signal ratio in the repeat runs, not every such curve was filed as active; the % refers to the signal ratio)
Procedure, shortened: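 FXR-UAS-bla HEK 293T cells carrying a UAS-driven beta-lactamase reporter were plated for 5 h at 37C/5% CO2, then exposed to DMSO-dissolved Tox21 10K compounds for 16 h at 37C. A LiveBLAzer B/G FRET substrate was loaded for 2 h at room temperature before fluorescence reading.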

[20] = target: Peroxisome proliferator-activated receptor gamma (Homo sapiens) (UniProt P37231); assay: qHTS assay to identify small molecule agonists of the peroxisome proliferator-activated receptor gamma (PPARg) signaling pathway (AID 743094; active means well fitted activation curve with a large enough effect in the signal ratio in the repeat runs, not every such curve was filed as active; the % refers to the signal ratio)
Procedure, shortened: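 Fluorescence-based beta-lactamase readout in HEK293H PPARg UAS-bla cells after 17 h compound exposure (37C) and 1 h B/G FRET substrate incubation at room temperature.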

Compound	Potency [1]	Potency [2]	Potency [3]	Potency [4]	Potency [5]	Potency [6]	Potency [7]	outcome [8]	outcome [9]	Potency [10]	outcome [11]	Potency [12]	Potency [13]	Potency [14]	Potency [15]	outcome [16]	outcome [17]	outcome [18]	outcome [19]	Potency [20]
CCCC1CCCC(=O)O1 (stereo unspecified)	inactive	inactive	inactive	inactive	inactive	inactive	inactive	inactive	inactive	inactive	inactive	inactive	inactive							
CCOCCn1c(N2CCCN(C)CC2)nc2ccccc21	inactive	inactive	inactive			inactive	inactive	inactive	inactive	inactive				inactive	inactive	inactive	inactive			
CC1(C)[C@@H]2CC[C@]3(C2)[C@@H]1C(=O)CCC3(C)C	inactive	inactive	inactive		inactive	inactive	inactive	inactive	inactive	inactive		inactive	inactive	inactive	inactive	inactive	inactive	inactive	inactive	
CCCCCCCCCCCCCCCCN	inactive	inactive	inactive			inactive	inactive	inactive	inactive	inactive		inactive	inactive	inactive		inactive	inactive	inactive	inactive	inactive
CC(=O)Nc1ccn(C2COC(COC(=O)c3ccccc3)O2)c(=O)n1 (stereo unspecified)	inactive	inactive	inactive		inactive	inactive	inactive	inactive	inactive	inactive			inactive	inactive		inactive				
O=c1[nH][nH]c2ccccc12	inactive	62300 nM (active)	inactive		inactive	inactive	inactive	inactive	inactive	inactive	inactive	inactive	inactive	inactive	inactive	inactive	inactive	inactive	inactive	
Nc1nc(Cl)nc2c1ncn2[C@H]1C[C@H](O)[C@@H](CO)O1	inactive	inactive	inactive		inactive	inactive	inactive	inactive	inactive	inactive	inactive	inactive	inactive	inactive		inactive	inactive		inactive	
O=C(O)c1cccc(C(=O)O)c1C(=O)O	inactive	inactive	inactive		inactive		inactive		inactive			inactive	inactive			inactive				inactive
CC(C)C[C@H](NC(=O)[C@H](Cc1ccccc1)NC(=O)c1cnccn1)B(O)O	1330 nM (active)	inactive	376 nM (active) and 335 nM (active)		84.1 nM (active)	23.7 nM (active)	335 nM (active)	inactive					298 nM (active)							
c1ccc(CN(Cc2ccccc2)Cc2ccccc2)cc1	inactive	inactive	inactive				inactive	inactive	inactive	inactive		inactive	inactive			inactive	inactive			inactive
O=C(Cl)c1ccc(F)c(Cl)c1	inactive	inactive	inactive		inactive	inactive	inactive	inactive	inactive	inactive		inactive		inactive	inactive	inactive	inactive			
CS(C)=O	inactive	inactive	inactive		inactive		inactive	inactive		inactive	inactive	inactive		inactive	inactive	inactive		inactive	inactive	inactive
CCCCCCC/C=C/C=O	inactive	inactive	inactive				inactive	inactive	inactive	inactive		inactive	inactive			inactive	inactive			inactive
Oc1ccc(CCNCCCCCCNCCc2ccccc2)cc1O	inactive	inactive	inactive		inactive	inactive	inactive	inactive		inactive		inactive	inactive		inactive		inactive	inactive	inactive	
O=C(O)c1cccnc1Nc1cccc(C(F)(F)F)c1	inactive	inactive	inactive	11900 nM (active)			inactive		inactive			inactive		inactive		inactive		inactive	inactive	
C=C[Si](OCC)(OCC)OCC	inactive	inactive	inactive		inactive	inactive	inactive	inactive	inactive	inactive		inactive	inactive			inactive	inactive			
O=C(Nc1ccc2c(c1)Cc1ccccc1-2)C(F)(F)F	inactive	61100 nM (active)	inactive		inactive		inactive		inactive	inactive		inactive	inactive	inactive		inactive	inactive	inactive	inactive	inactive
CCCCCC1CCC(=O)O1 (stereo unspecified)	inactive		inactive	inactive		inactive	inactive	inactive	inactive	inactive		inactive	inactive		inactive	inactive	inactive	inactive	inactive	inactive
CC(=O)CC/C=C(\C)CC/C=C(\C)CC/C=C(\C)CCC=C(C)C	inactive		inactive	inactive	inactive		inactive	inactive	inactive	inactive	inactive	inactive		inactive	inactive	inactive	inactive	inactive	inactive	inactive
